# Laboratory results: PubChem BioAssay AID1117289 (Broad Institute, 2014)
# Entries with a potency or affinity are not part of this list. Records with an inconclusive call do not appear. Values without a mark were called inactive. Calls of active or inactive are those of the source.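 How the source made its calls: active means inhibitor whose fitted half-maximal dose is at most twice the top tested dose in every run; inconclusive means runs disagree, poor fit, or flat fit inhibiting 30 to 70%; inactive means every run inactive, flat, rising or too weak.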
# Molecular target: Endoplasmic reticulum aminopeptidase 2 (Homo sapiens) (UniProt Q6P179)
# Experiment: ERAP2 aminopeptidase inhibitors, dose response, selectivity assay for selective ERAP1 modulator project, biochemical, plate reader, dry powder, set 2 (AID 1117289)
# Conditions: purified ERAP2, Arg-AMC hydrolysis fluorescence, 1 h; series mostly up to 50 µM; activity change, negative = inhibition: at the top concentration
# Sequence of Endoplasmic reticulum aminopeptidase 2 (Homo sapiens) (Q6P179 whole entry, looked up): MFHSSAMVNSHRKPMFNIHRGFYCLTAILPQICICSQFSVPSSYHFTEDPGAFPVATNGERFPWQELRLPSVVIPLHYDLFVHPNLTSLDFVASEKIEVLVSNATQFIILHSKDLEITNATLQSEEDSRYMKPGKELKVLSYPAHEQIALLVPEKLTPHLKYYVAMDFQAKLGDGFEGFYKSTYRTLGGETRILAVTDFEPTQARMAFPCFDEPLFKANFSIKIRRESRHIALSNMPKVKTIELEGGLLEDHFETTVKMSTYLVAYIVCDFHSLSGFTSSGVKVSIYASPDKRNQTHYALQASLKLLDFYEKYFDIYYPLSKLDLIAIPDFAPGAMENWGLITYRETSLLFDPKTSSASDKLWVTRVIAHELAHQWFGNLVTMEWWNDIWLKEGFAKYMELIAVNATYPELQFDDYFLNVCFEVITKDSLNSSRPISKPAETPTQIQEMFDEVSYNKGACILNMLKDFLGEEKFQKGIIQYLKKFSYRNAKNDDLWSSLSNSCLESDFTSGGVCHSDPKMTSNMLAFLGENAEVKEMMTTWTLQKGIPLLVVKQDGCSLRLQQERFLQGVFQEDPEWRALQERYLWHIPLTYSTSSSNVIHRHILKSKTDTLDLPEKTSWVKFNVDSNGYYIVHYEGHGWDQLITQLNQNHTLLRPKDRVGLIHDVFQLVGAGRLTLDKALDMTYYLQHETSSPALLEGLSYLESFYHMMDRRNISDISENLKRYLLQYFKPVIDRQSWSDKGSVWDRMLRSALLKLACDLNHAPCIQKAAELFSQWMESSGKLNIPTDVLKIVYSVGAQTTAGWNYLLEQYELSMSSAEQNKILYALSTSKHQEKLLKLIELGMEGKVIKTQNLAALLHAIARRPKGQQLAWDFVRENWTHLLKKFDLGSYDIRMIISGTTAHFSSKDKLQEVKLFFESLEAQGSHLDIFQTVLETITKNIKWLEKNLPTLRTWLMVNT
Structure (SMILES),"activity change, negative = inhibition [%]",outcome
O=C(O)c1ccc(Cl)c(S(=O)(=O)Nc2cc(C(F)(F)F)ccc2N2CCCCC2)c1,-2.09,
COc1ccc(C(=O)O)cc1S(=O)(=O)Nc1cccc(N2CCCCC2)c1C(F)(F)F,27.3,
COc1ccc(C(=O)O)cc1S(=O)(=O)Nc1cc(C(F)(F)F)ccc1N1CCOCC1,25,
COc1ccc(C(=O)O)cc1S(=O)(=O)Nc1ccccc1N1CCCCC1,-9.84,
COc1ccc(C(=O)O)cc1S(=O)(=O)Nc1ccc(N2CCCCC2)cc1C(F)(F)F,21.9,
COc1ccc(C(=O)O)cc1S(=O)(=O)Nc1cc(C(F)(F)F)ccc1N1CCN(C)CC1,-3.47,
O=C(O)c1cccc(S(=O)(=O)Nc2cc(C(F)(F)F)ccc2N2CCCCC2)c1,19.5,
COc1ccc(C(=O)O)cc1S(=O)(=O)Nc1cc(C(F)(F)F)ccc1N(C)C,33.6,
COc1ccc(C(=O)O)cc1S(=O)(=O)N1CCN(c2ccc(C(F)(F)F)cc2N)CC1,25.1,
COc1ccc(C(=O)O)cc1S(=O)(=O)Nc1cc(C(F)(F)F)ccc1N1CCCCC1,,inactive
COc1ccc(C(=O)O)cc1S(=O)(=O)Nc1cc(F)ccc1N1CCCCC1,13.2,
O=C(O)c1cc(F)cc(S(=O)(=O)Nc2cc(C(F)(F)F)ccc2N2CCCCC2)c1,-23.2,
Cc1ccc(S(=O)(=O)Nc2cc(C(F)(F)F)ccc2N2CCCCC2)cc1C(=O)O,-23.1,
COc1ccc(C(=O)Nc2cccc(C(F)(F)F)c2)cc1S(=O)(=O)O,30,
Cc1ccc(C(=O)O)cc1S(=O)(=O)Nc1cc(C(F)(F)F)ccc1N1CCCCC1,-10.5,
